From article PMC5540273 (PLoS ONE, 2017)
Like-named read-outs stand apart in the source and are kept apart here.

Experiments:
[1] = tested on: T1, DRAK1; conditions: n = 1
T1 construct: gene STK17A

[2] = tested on: T2, DRAK2; conditions: n = 1
T2 construct: gene STK17B

[3] = tested on: DYRK1A; conditions: concentration: 1 μM, replicates: in singlicate; n = 1
[4] = tested on: DYRK1B; conditions: concentration: 1 μM, replicates: in singlicate; n = 1
[5] = tested on: DYRK2; conditions: concentration: 1 μM, replicates: in singlicate; n = 1
[6] = tested on: EGFR; conditions: concentration: 1 μM, replicates: in singlicate; n = 1
[7] = tested on: EIF2AK1; conditions: concentration: 1 μM, replicates: in singlicate; n = 1
[8] = tested on: EPHA1; conditions: concentration: 1 μM, replicates: in singlicate; n = 1
[9] = tested on: EPHA2; conditions: concentration: 1 μM, replicates: in singlicate; n = 1
[10] = tested on: EPHA3; conditions: concentration: 1 μM, replicates: in singlicate; n = 1
[11] = tested on: EPHA4; conditions: concentration: 1 μM, replicates: in singlicate; n = 1
[12] = tested on: EPHA5; conditions: concentration: 1 μM, replicates: in singlicate; n = 1
[13] = tested on: EPHA6; conditions: concentration: 1 μM, replicates: in singlicate; n = 1
[14] = tested on: EPHA7; conditions: concentration: 1 μM, replicates: in singlicate; n = 1
[15] = tested on: EPHA8; conditions: concentration: 1 μM, replicates: in singlicate; n = 1
[16] = tested on: EPHB1; conditions: concentration: 1 μM, replicates: in singlicate; n = 1
[17] = tested on: EPHB2; conditions: concentration: 1 μM, replicates: in singlicate; n = 1
[18] = tested on: EPHB3; conditions: concentration: 1 μM, replicates: in singlicate; n = 1
[19] = tested on: EPHB4; conditions: concentration: 1 μM, replicates: in singlicate; n = 1
[20] = tested on: EPHB6; conditions: concentration: 1 μM, replicates: in singlicate; n = 1
[21] = concentration: 1 μM, replicates: in singlicate
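Also: KINOMEscan kinase panel screen.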

CC(C)(C)c1ccc(C(=O)Nc2cn3cc(Cl)ccc3n2)cc1
%Inh [1, 21]: 5% | %Inh [2, 21]: 20% | %Inh [3]: 47% | %Inh [4]: 65% | %Inh [5]: 0% | %Inh [6]: 0% | %Inh [7]: 0% | %Inh [8]: 0% | %Inh [9]: 0% | %Inh [10]: 65% | %Inh [11]: 0% | %Inh [12]: 0% | %Inh [13]: 0% | %Inh [14]: 0% | %Inh [15]: 0% | %Inh [16]: 0% | %Inh [17]: 0% | %Inh [18]: 0% | %Inh [19]: 0% | %Inh [20]: 8%

Clc1cc(Cl)cc(Nc2ccnc(Nc3cc(Cl)cc(Cl)c3)n2)c1 [GSK175726]
%Inh [1, 21]: 0% | %Inh [2, 21]: 6% | %Inh [3]: 0% | %Inh [4]: 19% | %Inh [5]: 0% | %Inh [6]: 38% | %Inh [7]: 0% | %Inh [8]: 54% | %Inh [9]: 46% | %Inh [10]: 21% | %Inh [11]: 8% | %Inh [12]: 0% | %Inh [13]: 13% | %Inh [14]: 8% | %Inh [15]: 17% | %Inh [16]: 1% | %Inh [17]: 19% | %Inh [18]: 10% | %Inh [19]: 28% | %Inh [20]: 19%

CN1C(=O)C(Nc2ccc(Cl)c(C(=O)O)c2)=C(c2ccc(Cl)cc2)C1=O [SB-404290]
%Inh [1, 21]: 0% | %Inh [2, 21]: 0% | %Inh [3]: 2% | %Inh [4]: 0% | %Inh [5]: 0% | %Inh [6]: 0% | %Inh [7]: 0% | %Inh [8]: 5% | %Inh [9]: 0% | %Inh [10]: 18% | %Inh [11]: 1% | %Inh [12]: 0% | %Inh [13]: 2% | %Inh [14]: 2% | %Inh [15]: 19% | %Inh [16]: 9% | %Inh [17]: 0% | %Inh [18]: 7% | %Inh [19]: 0% | %Inh [20]: 28%

O=C(O)COc1ncnc2cc(-c3ccc4[nH]ncc4c3)sc12
%Inh ([1]; 1 µM): 83% | %Inh ([2]; 1 µM): 99.3% | %Inh [3]: 67% | %Inh [4]: 41% | %Inh [5]: 66% | %Inh [6]: 0% | %Inh [7]: 0% | %Inh [8]: 15% | %Inh [9]: 10% | %Inh [10]: 10% | %Inh [11]: 0% | %Inh [12]: 42% | %Inh [13]: 4% | %Inh [14]: 0% | %Inh [15]: 0% | %Inh [16]: 0% | %Inh [17]: 0% | %Inh [18]: 0% | %Inh [19]: 7% | %Inh [20]: 47%

Cl.Oc1ccc(-c2nc(-c3ccccc3)[nH]c2-c2ccncc2)cc1 [SB-428218]
%Inh [1, 21]: 0% | %Inh [2, 21]: 0% | %Inh [3]: 17% | %Inh [4]: 0% | %Inh [5]: 0% | %Inh [6]: 31% | %Inh [7]: 5% | %Inh [8]: 55% | %Inh [9]: 1% | %Inh [10]: 0% | %Inh [11]: 30% | %Inh [12]: 0% | %Inh [13]: 35% | %Inh [14]: 0% | %Inh [15]: 4% | %Inh [16]: 0% | %Inh [17]: 4% | %Inh [18]: 25% | %Inh [19]: 45% | %Inh [20]: 25%

Fc1cc(Cl)ccc1Nc1ccnc2cc(-c3ccc(CN4CCCCC4)o3)ccc12 [GW560116]
%Inh [1, 21]: 33% | %Inh [2, 21]: 0% | %Inh [3]: 0% | %Inh [4]: 0% | %Inh [5]: 9% | %Inh [6]: 27% | %Inh [7]: 0% | %Inh [8]: 43% | %Inh [9]: 6% | %Inh [10]: 33% | %Inh [11]: 0% | %Inh [12]: 0% | %Inh [13]: 24% | %Inh [14]: 0% | %Inh [15]: 30% | %Inh [16]: 12% | %Inh [17]: 10% | %Inh [18]: 0% | %Inh [19]: 12% | %Inh [20]: 51%

COc1cccc(-c2cc(-c3c[nH]nc3-c3ccccn3)ccn2)c1 [GW680338]
%Inh [1, 21]: 0% | %Inh [2, 21]: 2% | %Inh [3]: 13% | %Inh [4]: 14% | %Inh [5]: 1% | %Inh [6]: 31% | %Inh [7]: 2% | %Inh [8]: 0% | %Inh [9]: 0% | %Inh [10]: 11% | %Inh [11]: 2% | %Inh [12]: 0% | %Inh [13]: 0% | %Inh [14]: 0% | %Inh [15]: 8% | %Inh [16]: 7% | %Inh [17]: 16% | %Inh [18]: 2% | %Inh [19]: 15% | %Inh [20]: 0%

C[C@@H]1CCCCN1c1cc(-c2ccc3c(N)n[nH]c3c2)nc(N)n1 [GSK2258759]
%Inh [1, 21]: 96% | %Inh [2, 21]: 0% | %Inh [3]: 0% | %Inh [4]: 0% | %Inh [5]: 10% | %Inh [6]: 18% | %Inh [7]: 0% | %Inh [8]: 8% | %Inh [9]: 0% | %Inh [10]: 7% | %Inh [11]: 2% | %Inh [12]: 0% | %Inh [13]: 1% | %Inh [14]: 0% | %Inh [15]: 3% | %Inh [16]: 12% | %Inh [17]: 0% | %Inh [18]: 7% | %Inh [19]: 15% | %Inh [20]: 14%

COc1cc2ncn(-c3cc(OCC4CCCO4)c(C(N)=O)s3)c2cc1OC (stereo not drawn) [GSK204607]
%Inh [1, 21]: 0% | %Inh [2, 21]: 0% | %Inh [3]: 0% | %Inh [4]: 0% | %Inh [5]: 14% | %Inh [6]: 20% | %Inh [7]: 0% | %Inh [8]: 3% | %Inh [9]: 10% | %Inh [10]: 16% | %Inh [11]: 7% | %Inh [12]: 0% | %Inh [13]: 1% | %Inh [14]: 0% | %Inh [15]: 3% | %Inh [16]: 24% | %Inh [17]: 0% | %Inh [18]: 0% | %Inh [19]: 27% | %Inh [20]: 23%
